Experimental data taken from the antibiotic and cytotoxicity screens of Wong et al. (2023).
Hit rate of the full screen: of about 39,000 compounds, about 3,300 (8.5%) were called active. The full list was thinned out, with actives kept by preference.

What follows are compounds tested on HepG2 (assay: cytotoxicity call (relative viability < 0.9)). Conditions: 10 µM.

Row | Compound | cytotoxicity call
1 | NCC[C@H]1CC[C@H](NC(=O)Cc2ccncc2)[C@@H](CO)O1 | inactive
2 | CC1(C)SC2C(NC(=O)C(C(=O)[O-])c3ccccc3)C(=O)N2C1C(=O)[O-].[Na+].[Na+] (centres undefined) | inactive
3 | O=C(Cn1cnnn1)NS(=O)(=O)c1ccccc1 | inactive
4 | C[C@H](CO)N1C[C@H](C)[C@H](CN(C)S(=O)(=O)c2ccc(F)cc2)Oc2ccc(NS(=O)(=O)c3ccccc3)cc2C1=O | inactive
5 | CN1C(=O)c2cc(NC(=O)c3ccc(F)c(F)c3)ccc2OC[C@H]2O[C@H](CC(=O)N3CCOCC3)CC[C@H]21 | inactive
6 | C[C@H](CO)N1C[C@H](C)[C@@H](CN(C)C(=O)Nc2ccc(C(F)(F)F)cc2)OCCCC[C@H](C)Oc2ccc(NC(=O)Cc3ccccc3)cc2C1=O | inactive
7 | C[C@@H]1CN([C@@H](C)CO)S(=O)(=O)c2ccc(-c3ccncc3)cc2O[C@H]1CN(C)Cc1ccc(Oc2ccccc2)cc1 | active
8 | C[C@@H]1CCCCO[C@H](CN(C)C(=O)NC2CCCCC2)[C@H](C)CN([C@@H](C)CO)C(=O)c2cc(NC(=O)c3ccncc3)ccc2O1 | inactive
9 | C[C@@H]1CCCCO[C@@H](CN(C)Cc2ccncc2)[C@@H](C)CN([C@@H](C)CO)C(=O)c2cc(NC(=O)Cc3ccccc3)ccc2O1 | inactive
10 | C[C@@H]1CN([C@@H](C)CO)C(=O)c2cc(NC(=O)Nc3ccc(C(F)(F)F)cc3)ccc2O[C@H]1CN(C)C(=O)Nc1ccc(C(F)(F)F)cc1 | inactive
11 | O=C(C[C@H]1C[C@H]2c3cc(NS(=O)(=O)c4ccc(F)cc4)ccc3O[C@H]2[C@H](CO)O1)NC1CCCCC1 | inactive
12 | C[C@H](CO)N1C[C@H](C)[C@H](CN(C)C(=O)Nc2cccc3ccccc23)Oc2ccc(NS(=O)(=O)c3ccccc3)cc2C1=O | inactive
13 | Cc1cc(C(=O)O)cc(S(N)(=O)=O)c1 | active
14 | C[C@@H]1CN([C@@H](C)CO)C(=O)c2c(c3ccccc3n2C)-c2ccccc2CO[C@@H]1CN(C)CC1CCCCC1 | active
15 | C[C@@H]1CN([C@H](C)CO)C(=O)c2cccc(NC(=O)Nc3ccc(C(F)(F)F)cc3)c2O[C@@H]1CN(C)CC1CCCCC1 | active
16 | Cc1ccc(S(=O)(=O)N(C)C[C@H]2Oc3c(NS(=O)(=O)c4cn(C)cn4)cccc3C(=O)N([C@H](C)CO)C[C@H]2C)cc1 | inactive
17 | COCC#Cc1ccc([C@H]2[C@H]3CN(C(=O)CN4CCOCC4)CC(=O)N3[C@H]2CO)cc1 | inactive
18 | C[C@H](CO)N1C[C@H](C)[C@H](CN(C)C(=O)Cc2ccccn2)Oc2cc(C#Cc3ccccc3)ccc2S1(=O)=O | inactive
19 | C=CC[C@H](CC(=O)N(CCO)Cc1ccccc1)C(=O)NC[C@H](OC(=O)[C@@H](CC=C)Cc1ccc(F)cc1)c1ccccc1 | inactive
20 | O=C(O)C[C@@H]1C=C[C@@H](NC(=O)c2ccncc2)[C@H](CO)O1 | inactive
21 | C[C@@H]1CCCCO[C@@H](CN(C)Cc2ccc(Cl)c(Cl)c2)[C@@H](C)CN([C@@H](C)CO)C(=O)c2cc(NC(=O)CCC(F)(F)F)ccc2O1 | active
22 | COc1ccc(S(=O)(=O)N(C)C[C@H]2OCCCC[C@@H](C)Oc3ccc(NS(=O)(=O)c4cn(C)cn4)cc3C(=O)N([C@H](C)CO)C[C@H]2C)cc1 | active
23 | Cc1ccc(S(=O)(=O)Nc2ccc3c(c2)CC(=O)N([C@@H](C)CO)C[C@@H](C)[C@H](CN(C)Cc2ccc(Oc4ccccc4)cc2)O3)cc1 | inactive

Row | Compound | cytotoxicity call
24 | C[C@@H]1CCCCO[C@@H](CN(C)S(=O)(=O)c2cccs2)[C@H](C)CN([C@@H](C)CO)C(=O)c2cc(NS(=O)(=O)c3cn(C)cn3)ccc2O1 | inactive
25 | CCCNC(=O)C[C@H]1CC[C@@H]2[C@@H](COc3ccc(NS(=O)(=O)c4ccccc4C)cc3C(=O)N2C)O1 | inactive
26 | Cc1cc(C(=O)Nc2cccc3c2O[C@@H](CN(C)C(=O)Nc2ccc4c(c2)OCO4)[C@@H](C)CN([C@@H](C)CO)C3=O)n(C)n1 | active
27 | C#CC1(O)CCC2C3CCC4=CCCCC4C3CCC21C (centres undefined) | active
28 | Cc1noc(C)c1S(=O)(=O)Nc1cccc2c1O[C@@H](CN(C)S(=O)(=O)c1cn(C)cn1)[C@@H](C)CN([C@H](C)CO)C2=O | inactive
29 | O=c1c(O)c(-c2ccc(O)c(O)c2)oc2c(O[C@@H]3O[C@H](CO)[C@H](O)[C@@H](O)[C@H]3O)c(O)cc(O)c12 | active
30 | C[C@@H]1CCCCO[C@H](CN(C)Cc2ccc(C(=O)O)cc2)[C@H](C)CN([C@H](C)CO)C(=O)c2cc(NC(=O)Nc3cccc4ccccc34)ccc2O1 | inactive
31 | C[C@H](CO)N1C[C@H](C)[C@H](CN(C)C(=O)CCCN(C)C)OCc2cn(nn2)CCCC1=O | inactive
32 | O=C(C[C@@H]1C=C[C@H](NS(=O)(=O)c2ccc(F)cc2)[C@@H](CO)O1)N1CCC(Cc2ccccc2)CC1 | inactive
33 | CSc1scc(-c2cc(Cl)cc(Cl)c2)c1C#N | inactive
34 | CC[C@H]1OC(=O)C[C@@H](O)[C@H](C)[C@@H](O[C@@H]2O[C@H](C)[C@@H](O)[C@H](N(C)C)[C@H]2O)[C@@H](CCN2C[C@H](C)C[C@H](C)C2)C[C@@H](C)C(=O)/C=C/C(C)=C/[C@@H]1CO[C@@H]1O[C@H](C)[C@@H](O)[C@@H](OC)[C@H]1OC | inactive
35 | CN(C)CCCCCCNC(=O)[C@@H]1C[C@@H]2C(=O)N[C@@H](CCCC[N+](C)(C)C)C(=O)N2[C@@H]1c1cccc(OCCO)c1 | inactive
36 | CN(C)C(=O)c1ccc(-c2cccc(-c3nc(C(=O)NC4CCC4)cc4c3[C@H](CCO)N([S@@](=O)C(C)(C)C)C4)c2)cc1 | inactive
37 | O=C(O)[C@]1(O)C[C@H](O)[C@@H](O)[C@@H](O)C1 | inactive
38 | COCCOC(=O)N1C(=O)[C@@]2(c3cc(C#CC4=CCCCC4)ccc31)[C@H](c1ccc(OCCO)cc1)N1[C@H](c3ccccc3)[C@H](c3ccccc3)OC(=O)[C@H]1[C@@H]2C(=O)N1CCCCCCC1 | inactive
39 | CN(C)CCCNC(=O)C[C@@H]1CC[C@@H]2[C@H](COC[C@H](O)CN2S(=O)(=O)c2ccccc2)O1 | inactive
40 | C[C@@H]1CN([C@H](C)CO)C(=O)c2cccc(NC(=O)CCCCCC(=O)Nc3ccccc3N)c2O[C@H]1CN(C)Cc1ccc(-c2ccccc2)cc1 | inactive
41 | CC(C)(C)NC[C@@H](O)CSc1nc(-c2ccc(C(N)=O)s2)cs1 | inactive
42 | CO[C@H](CN(C)S(=O)(=O)c1cn(C)cn1)[C@H](C)CN(C(=O)Nc1ccc(C(F)(F)F)cc1)[C@H](C)CO | inactive
43 | C[C@H]1CCCCO[C@@H](CN(C)C(=O)NC2CCCCC2)[C@@H](C)CN([C@@H](C)CO)C(=O)c2cc(NC(=O)Nc3ccc(C(F)(F)F)cc3)ccc2O1 | active
44 | CNCCC(Oc1ccccc1C)c1ccccc1.Cl (centres undefined) | inactive
45 | C[C@@H]1CN([C@@H](C)CO)C(=O)Cc2cc(NC(=O)Nc3ccc(C(F)(F)F)cc3)ccc2O[C@@H]1CN(C)Cc1ccc(Cl)c(Cl)c1 | active
46 | C[C@H](CO)N1C[C@H](C)[C@@H](CN(C)S(=O)(=O)c2cccs2)Oc2ccc(NC(=O)Cc3ccccc3)cc2C1=O | inactive

Row | Compound | cytotoxicity call
47 | CC(C)NC(=O)Nc1ccc2c(c1)C(=O)N([C@H](C)CO)C[C@@H](C)[C@H](CN(C)C(=O)Nc1ccc(C(F)(F)F)cc1)OCCCC[C@H](C)O2 | inactive
48 | COc1cc2ncnc(Nc3ccc(F)c(Cl)c3)c2cc1OCCCN1CCOCC1 | active
49 | COc1ccccc1CN(C)C[C@@H]1OCc2ccccc2-c2c(n(C)c3ccccc23)C(=O)N([C@H](C)CO)C[C@H]1C | inactive
50 | C[C@H]1CN([C@@H](C)CO)C(=O)c2cccc(NC(=O)C3CCCCC3)c2O[C@H]1CN(C)S(=O)(=O)c1cn(C)cn1 | inactive
51 | C=C1C(=O)OC2CC3(C)CCCC(C)C3=CC12 (centres undefined) | active
52 | Cc1ccc(C(=O)N2c3ccccc3Sc3ccccc32)cc1 | inactive
53 | C[C@@H]1CN([C@H](C)CO)C(=O)c2cc(NS(=O)(=O)c3ccc(Cl)cc3)ccc2O[C@@H](C)CCCCO[C@H]1CN(C)C(=O)C1CCCCC1 | active
54 | C[C@@H]1CN([C@@H](C)CO)C(=O)Cc2cc(NC(=O)C3CCCCC3)ccc2O[C@H]1CN(C)Cc1ccc(Oc2ccccc2)cc1 | inactive
55 | C[C@@H]1CCCCO[C@@H](CN(C)C(=O)CCC(F)(F)F)[C@@H](C)CN([C@H](C)CO)C(=O)c2cc(NC(=O)Nc3ccc(F)cc3)ccc2O1 | inactive
56 | CC12C=CC(=O)C=C1CCC1C2C(O)CC2(C)C1CCC2(O)C(=O)COC(=O)CCC(=O)O (centres undefined) | inactive
57 | CN1C(=O)c2ccccc2C1=O | inactive
58 | CCNC(=O)[C@H]1[C@H](CO)[C@H]2Cn3c(ccc(-c4cccc(OC)c4)c3=O)[C@H]2N1S(C)(=O)=O | inactive
59 | C[C@@H]1CN([C@H](C)CO)S(=O)(=O)c2ccc(C#CC3CC3)cc2O[C@H]1CN(C)Cc1ccc(F)cc1 | active
60 | CCS(=O)(=O)N1CCC(C(=O)N(C)C)CC1 | inactive
61 | O=C(C[C@H]1CC[C@@H]2[C@H](COC[C@@H](O)CN2S(=O)(=O)c2ccc(Cl)cc2)O1)N[C@H]1CCN(Cc2ccccc2)C1 | inactive
62 | C[C@H]1CN([C@@H](C)CO)C(=O)c2cc(NC(=O)Nc3cccc4ccccc34)ccc2O[C@@H]1CN(C)Cc1ccc(C(=O)Nc2ccccc2N)cc1 | inactive
63 | O=C(CN1CCOCC1)N[C@H]1CC[C@H](CCn2cc(C3CC3)nn2)O[C@@H]1CO | inactive
64 | COc1ccc2[nH]c3c(-c4cccc5ccccc45)nccc3c2c1 | inactive
65 | C[C@H](CO)N1C[C@H](C)[C@H](CN(C)Cc2ccc3c(c2)OCO3)Oc2ccc(NC(=O)C3CC3)cc2CC1=O | inactive
66 | COc1ccc(NC(=O)N(C)C[C@@H]2Oc3ncc(C#C[C@H](C)O)cc3C(=O)N([C@@H](C)CO)C[C@H]2C)cc1 | inactive
67 | CO[C@H]1CN(C)C(=O)c2ccc(NC(=O)c3ccc(F)cc3)cc2OC[C@H](C)N(C(=O)CN(C)C)C[C@@H]1C | inactive
68 | C[C@@H]1CCCCO[C@H](CN(C)Cc2ccccc2)[C@@H](C)CN([C@@H](C)CO)C(=O)c2cc(NC(=O)CCCCCC(=O)Nc3ccccc3N)ccc2O1 | inactive
69 | C[C@@H]1CCCCO[C@H](CN(C)C(=O)Nc2ccc(C(F)(F)F)cc2)[C@H](C)CN([C@@H](C)CO)C(=O)c2cc(NC(=O)Nc3cccc4ccccc34)ccc2O1 | inactive
